Assay results: the supplement of paper PMC10849652
Of roughly 7,900 targets only a part is listed; those with a hit were picked by preference. About 0.6% of all pairs of compound and target were hits. A number with no mark means an inactive call.

What was measured:
Assay in all cases: log2 fold change, soluble protein after heating vs DMSO (PISA); higher = thermal stabilisation; K562 cells, 10 uM, 30 min; active = over 0.2 and 3.5 SD of the protein, either way, in both replicates (recomputed)
[1] = compound: CC1=C(C=C(C=C1)NC(=O)C2=CC(=CC=C2)C(C)(C)C#N)NC3=CC4=C(C=C3)N=CN(C4=O)C
Outline: (§1)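 Values are thermal stability changes relative to control samples and are taken from duplicates. They are stated as log2 fold changes. Before quantification by TMTpro 16plex LC-MS/MS with equalised channel sums, K562 cells at 2×10^6 cells/mL were treated with 10 μM compound for 30 min, heated in aliquots for 3 min across 48°C-58°C, pooled, extracted in PBS with 0.5% NP-40 at 4°C, and centrifuged at 21,000xg for 90 min to give the soluble supernatant.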

[2] = compound: CC1=C(C=C(C=C1)NC(=O)C2=CC(=CC=C2)N(C)C)NC(=O)C3=CC=C(C=C3)O
Outline: as §1

[3] = compound: CC1=CC=C(C=C1)SC2=C3C=C(SC3=CN=C2)C(=O)N
Outline: as §1

[4] = compound: CC1=NC(=CC=C1)C2=C(N=C(N2)C(C)(C)C)C3=CC4=NC=CN=C4C=C3
Outline: as §1

[5] = compound: CCCCN(Cc1ccc(C(=O)NO)cc1)C(=O)Nc1ccccc1 [Nexturastat A]
Outline: as §1

[6] = compound: CCCS(=O)(=O)Nc1ccc(F)c(C(=O)c2c[nH]c3ncc(-c4ccc(Cl)cc4)cc23)c1F [vemurafenib]
Outline: as §1

[7] = compound: CCCS(=O)(=O)Nc1ccc(F)c(C(=O)c2c[nH]c3ncc(Cl)cc23)c1F
Outline: as §1

[8] = compound: CCCc1cc(C)[nH]c(=O)c1CNC(=O)c1cc(-c2ccnc(N3CCN(C)CC3)c2)cc2c1cnn2C(C)C
Outline: as §1

[9] = compound: CCN(CC)Cc1ccc2cc(COC(=O)Nc3ccc(C(=O)NO)cc3)ccc2c1 [givinostat]
Outline: as §1

[10] = compound: CCN(CCCOc1ccc2c(Nc3cc(CC(=O)Nc4cccc(F)c4)[nH]n3)ncnc2c1)CCOP(=O)(O)O [barasertib]
Outline: as §1

[11] = compound: CC[C@@H]1C(=O)N(C)c2cnc(Nc3ccc(C(=O)NC4CCN(C)CC4)cc3OC)nc2N1C1CCCC1
Outline: as §1

[12] = compound: CC[C@@H]1C(=O)N(C)c2cnc(Nc3ccc(C(=O)N[C@H]4CC[C@H](N5CCN(CC6CC6)CC5)CC4)cc3OC)nc2N1C(C)C [volasertib]
Outline: as §1

[13] = compound: CC[C@H](C)N1C=C(C2=C(C=C(C=C21)C3=CN=C(C=C3)N4CCNCC4)C(=O)NCC5=C(C=C(NC5=O)C)C)C
Outline: as §1

[14] = compound: CC[C@H](C)[C@@H](C(=O)N[C@@H]([C@@H](C)O)C(=O)N[C@@H](CC(C)C)C(=O)[C@]1(CO1)C)NC(=O)[C@H]([C@@H](C)CC)N(C)C(=O)C [epoxomicin]
Outline: as §1

[15] = compound: CCn1c(C(=O)N(C2CC2)C2CC2)cc2c3c(ncn3C)c(Nc3cc(C)n(C)n3)nc21
Outline: as §1

[16] = compound: CCn1cc(-c2ccnc3[nH]c(-c4cccc(CN(C)C)c4)cc23)c(-c2ccc(NC(=O)N(C)C)cc2)n1
Outline: as §1

[17] = compound: CN(C)CC(=O)Nc1ccc2[nH]c(=O)c3ccccc3c2c1
Outline: as §1

[18] = compound: CN(CCOC1=CC=C(C=C1)C[C@H]2C(=O)NC(=O)S2)C3=CC=CC=N3 (racemic) [rosiglitazone]
Outline: as §1

[19] = compound: CN1C2=C(C3=C1C(=O)N(N=C3)CC4=CC(=CC=C4)N)SC(=C2)S(=O)C
Outline: as §1

[20] = compound: CN1CCC(CNc2ccc3ncc(-c4cccc(OC(F)(F)F)c4)n3n2)CC1
Outline: as §1

UniProt Q99627, sequence (Q99627 whole entry, looked up): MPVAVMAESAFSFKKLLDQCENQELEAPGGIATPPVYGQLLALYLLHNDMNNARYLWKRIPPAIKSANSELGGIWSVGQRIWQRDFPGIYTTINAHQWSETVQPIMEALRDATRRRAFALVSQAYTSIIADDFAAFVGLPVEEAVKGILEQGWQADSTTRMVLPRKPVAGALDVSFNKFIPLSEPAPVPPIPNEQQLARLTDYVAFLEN
UniProt Q96JM3, sequence (Q96JM3 whole entry, looked up): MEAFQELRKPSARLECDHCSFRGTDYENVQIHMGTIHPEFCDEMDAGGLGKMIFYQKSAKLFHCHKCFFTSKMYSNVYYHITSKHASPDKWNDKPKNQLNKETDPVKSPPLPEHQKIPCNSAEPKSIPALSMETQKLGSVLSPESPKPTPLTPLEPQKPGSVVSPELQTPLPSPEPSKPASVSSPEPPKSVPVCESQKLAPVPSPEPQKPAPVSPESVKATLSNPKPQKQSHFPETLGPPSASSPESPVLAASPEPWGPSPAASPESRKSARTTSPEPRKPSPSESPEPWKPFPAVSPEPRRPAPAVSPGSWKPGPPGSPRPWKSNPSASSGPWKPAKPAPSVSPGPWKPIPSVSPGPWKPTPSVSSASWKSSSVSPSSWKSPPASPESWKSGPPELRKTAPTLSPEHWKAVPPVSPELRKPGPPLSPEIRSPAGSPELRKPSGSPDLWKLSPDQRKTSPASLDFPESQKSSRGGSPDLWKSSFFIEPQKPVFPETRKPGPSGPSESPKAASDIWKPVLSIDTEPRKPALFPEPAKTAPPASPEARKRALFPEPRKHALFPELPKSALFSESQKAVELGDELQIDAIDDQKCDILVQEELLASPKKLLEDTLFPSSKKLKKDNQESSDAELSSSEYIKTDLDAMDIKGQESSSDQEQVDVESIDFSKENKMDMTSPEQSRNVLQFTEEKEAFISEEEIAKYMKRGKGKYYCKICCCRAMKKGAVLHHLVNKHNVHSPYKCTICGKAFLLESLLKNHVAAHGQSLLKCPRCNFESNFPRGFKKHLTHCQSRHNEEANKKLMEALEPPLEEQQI
UniProt Q7L3B6, sequence (Q7L3B6 whole entry, looked up): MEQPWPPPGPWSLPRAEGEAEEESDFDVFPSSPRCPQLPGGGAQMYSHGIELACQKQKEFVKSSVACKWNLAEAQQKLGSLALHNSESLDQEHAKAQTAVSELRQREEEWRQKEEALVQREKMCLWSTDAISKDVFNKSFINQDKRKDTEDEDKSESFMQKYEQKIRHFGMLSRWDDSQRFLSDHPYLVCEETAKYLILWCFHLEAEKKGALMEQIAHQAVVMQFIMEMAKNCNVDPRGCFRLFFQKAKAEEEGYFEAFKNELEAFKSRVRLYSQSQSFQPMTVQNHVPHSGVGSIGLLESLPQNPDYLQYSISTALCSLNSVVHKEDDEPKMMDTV
UniProt Q00587, sequence (Q00587 whole entry, looked up): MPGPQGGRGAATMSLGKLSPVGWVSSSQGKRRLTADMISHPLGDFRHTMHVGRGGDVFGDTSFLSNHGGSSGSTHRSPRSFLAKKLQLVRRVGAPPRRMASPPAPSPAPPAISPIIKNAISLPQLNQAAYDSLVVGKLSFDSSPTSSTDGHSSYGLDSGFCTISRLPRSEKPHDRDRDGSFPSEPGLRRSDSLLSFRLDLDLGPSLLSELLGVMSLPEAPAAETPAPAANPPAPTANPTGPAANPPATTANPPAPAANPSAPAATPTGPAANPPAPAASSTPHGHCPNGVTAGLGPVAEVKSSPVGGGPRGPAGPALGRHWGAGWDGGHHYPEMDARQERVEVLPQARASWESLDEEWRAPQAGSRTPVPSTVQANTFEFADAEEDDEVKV
UniProt Q01459, sequence (Q01459 whole entry, looked up): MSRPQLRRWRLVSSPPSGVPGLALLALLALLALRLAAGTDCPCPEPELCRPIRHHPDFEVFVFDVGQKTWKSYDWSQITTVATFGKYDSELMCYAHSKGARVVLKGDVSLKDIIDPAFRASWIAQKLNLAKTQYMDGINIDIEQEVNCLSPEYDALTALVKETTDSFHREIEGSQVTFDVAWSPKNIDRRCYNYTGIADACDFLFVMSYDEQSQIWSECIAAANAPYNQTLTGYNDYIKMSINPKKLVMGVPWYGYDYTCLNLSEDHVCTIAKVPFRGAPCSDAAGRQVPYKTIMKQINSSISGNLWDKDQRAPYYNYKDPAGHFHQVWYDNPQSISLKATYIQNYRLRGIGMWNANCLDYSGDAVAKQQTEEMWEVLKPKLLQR
UniProt Q8IUI8, sequence (Q8IUI8 whole entry, looked up): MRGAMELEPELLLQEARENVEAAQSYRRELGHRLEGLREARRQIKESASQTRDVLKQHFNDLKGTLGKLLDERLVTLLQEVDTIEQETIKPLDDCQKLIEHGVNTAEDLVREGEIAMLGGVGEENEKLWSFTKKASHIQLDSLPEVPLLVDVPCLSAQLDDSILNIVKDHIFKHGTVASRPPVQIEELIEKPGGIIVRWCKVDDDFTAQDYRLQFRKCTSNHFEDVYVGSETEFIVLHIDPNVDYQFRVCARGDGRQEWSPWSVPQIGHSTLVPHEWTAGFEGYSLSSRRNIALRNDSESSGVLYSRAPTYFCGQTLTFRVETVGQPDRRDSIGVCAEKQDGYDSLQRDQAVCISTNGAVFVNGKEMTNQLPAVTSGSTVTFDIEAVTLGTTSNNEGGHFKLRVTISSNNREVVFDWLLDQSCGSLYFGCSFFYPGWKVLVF
UniProt P41208, sequence (P41208 whole entry, looked up): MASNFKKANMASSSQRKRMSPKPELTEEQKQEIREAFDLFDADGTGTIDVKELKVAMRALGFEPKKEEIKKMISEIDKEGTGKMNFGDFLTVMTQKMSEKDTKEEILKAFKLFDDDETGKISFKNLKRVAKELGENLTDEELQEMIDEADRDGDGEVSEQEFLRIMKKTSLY
UniProt O75122, sequence (O75122 whole entry, looked up): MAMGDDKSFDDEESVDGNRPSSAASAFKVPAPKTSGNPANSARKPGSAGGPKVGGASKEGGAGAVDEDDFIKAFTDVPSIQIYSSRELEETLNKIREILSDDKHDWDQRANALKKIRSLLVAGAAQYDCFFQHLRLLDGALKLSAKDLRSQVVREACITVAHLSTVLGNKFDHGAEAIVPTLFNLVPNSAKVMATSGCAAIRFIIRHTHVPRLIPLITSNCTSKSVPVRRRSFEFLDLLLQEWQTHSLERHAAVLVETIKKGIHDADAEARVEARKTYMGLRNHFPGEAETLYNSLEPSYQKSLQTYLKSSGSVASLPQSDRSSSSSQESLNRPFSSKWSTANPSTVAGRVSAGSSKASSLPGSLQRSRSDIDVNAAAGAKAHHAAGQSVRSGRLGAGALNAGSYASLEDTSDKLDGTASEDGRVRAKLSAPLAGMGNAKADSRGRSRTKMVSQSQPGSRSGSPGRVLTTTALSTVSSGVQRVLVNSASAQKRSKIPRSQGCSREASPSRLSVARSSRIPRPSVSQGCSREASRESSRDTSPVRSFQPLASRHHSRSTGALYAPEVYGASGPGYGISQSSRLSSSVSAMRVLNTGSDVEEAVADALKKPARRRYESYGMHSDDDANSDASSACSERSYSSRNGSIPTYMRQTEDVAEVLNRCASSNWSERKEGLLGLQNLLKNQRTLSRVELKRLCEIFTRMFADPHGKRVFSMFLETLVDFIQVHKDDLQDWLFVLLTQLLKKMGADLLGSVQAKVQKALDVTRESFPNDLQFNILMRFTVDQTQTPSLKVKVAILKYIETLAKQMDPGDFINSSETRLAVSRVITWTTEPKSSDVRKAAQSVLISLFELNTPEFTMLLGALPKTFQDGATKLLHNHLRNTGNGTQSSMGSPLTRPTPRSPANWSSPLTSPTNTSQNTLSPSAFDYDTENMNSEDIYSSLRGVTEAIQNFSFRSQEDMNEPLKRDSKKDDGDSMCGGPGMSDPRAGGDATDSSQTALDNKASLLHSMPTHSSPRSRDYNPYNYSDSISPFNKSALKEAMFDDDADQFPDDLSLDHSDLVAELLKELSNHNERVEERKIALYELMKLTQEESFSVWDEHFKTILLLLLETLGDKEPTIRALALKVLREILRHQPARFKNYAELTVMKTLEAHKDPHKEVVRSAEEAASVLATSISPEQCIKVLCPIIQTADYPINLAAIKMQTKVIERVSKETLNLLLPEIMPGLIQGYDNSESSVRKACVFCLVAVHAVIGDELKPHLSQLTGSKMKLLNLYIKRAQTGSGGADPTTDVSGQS
UniProt O75390, sequence (O75390 whole entry, looked up): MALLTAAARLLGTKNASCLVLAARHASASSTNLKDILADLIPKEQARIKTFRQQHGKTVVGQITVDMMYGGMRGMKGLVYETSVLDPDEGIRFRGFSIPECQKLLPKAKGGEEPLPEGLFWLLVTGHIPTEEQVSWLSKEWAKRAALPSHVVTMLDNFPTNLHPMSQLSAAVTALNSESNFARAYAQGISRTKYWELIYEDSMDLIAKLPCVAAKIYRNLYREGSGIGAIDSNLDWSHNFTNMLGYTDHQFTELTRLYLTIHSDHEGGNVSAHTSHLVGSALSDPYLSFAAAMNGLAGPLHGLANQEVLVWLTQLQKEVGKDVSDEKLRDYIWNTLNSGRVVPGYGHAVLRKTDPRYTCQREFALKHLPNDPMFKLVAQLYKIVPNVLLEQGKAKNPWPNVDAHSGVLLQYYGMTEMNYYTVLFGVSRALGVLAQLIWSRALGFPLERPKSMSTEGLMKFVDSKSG
UniProt P14854, sequence (P14854 whole entry, looked up): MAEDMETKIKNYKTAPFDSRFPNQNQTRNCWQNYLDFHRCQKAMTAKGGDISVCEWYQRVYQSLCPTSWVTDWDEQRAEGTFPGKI
UniProt P51946, sequence (P51946 whole entry, looked up): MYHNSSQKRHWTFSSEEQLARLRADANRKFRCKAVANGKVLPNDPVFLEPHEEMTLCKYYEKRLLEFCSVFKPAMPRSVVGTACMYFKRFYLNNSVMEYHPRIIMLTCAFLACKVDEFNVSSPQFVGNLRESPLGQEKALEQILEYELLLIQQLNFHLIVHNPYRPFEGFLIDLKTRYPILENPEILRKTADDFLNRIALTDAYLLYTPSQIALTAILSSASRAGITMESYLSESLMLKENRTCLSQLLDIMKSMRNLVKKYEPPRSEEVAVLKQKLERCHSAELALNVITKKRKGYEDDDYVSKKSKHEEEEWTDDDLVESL

| Target | log2 fold change [1] | log2 fold change [2] | log2 fold change [3] | log2 fold change [4] | log2 fold change [5] | log2 fold change [6] | log2 fold change [7] | log2 fold change [8] | log2 fold change [9] | log2 fold change [10] | log2 fold change [11] | log2 fold change [12] | log2 fold change [13] | log2 fold change [14] | log2 fold change [15] | log2 fold change [16] | log2 fold change [17] | log2 fold change [18] | log2 fold change [19] | log2 fold change [20] |
| --- | --- | --- | --- | --- | --- | --- | --- | --- | --- | --- | --- | --- | --- | --- | --- | --- | --- | --- | --- | --- |
| CLUH (UniProt O75153) | -0.017 | -0.08 | -0.002 | -0.072 | -0.022 | 0.047 | -0.03 | 0.049 | 0.016 | 0.033 | 0.225 | 0.632 (active) | 0.015 | -0.028 | 0.047 | -0.113 | 0.094 | 0.134 | 0.019 | 0.387 (active) |
| CDC42EP1 (UniProt Q00587) | -0.005 | 0.034 | -0.002 | 0.073 | 0.022 | 0.011 | -0.022 | 0.075 | 0.15 | -0.004 | -0.005 | 0.058 | 0.057 | 0.032 | -0.096 | -0.051 | -0.016 | 0.093 | 0.039 | -0.554 (active) |
| CRLF3 (UniProt Q8IUI8) | 0.05 | -0.015 | 0.03 | -0.071 | 0.005 | 0.057 | 0.044 | 0.025 | 0.065 | 0.073 | -0.085 | -0.277 | 0.067 | 0 | -0.069 | -0.041 | 0.024 | 0.041 | 0.031 | -0.268 (active) |
| CLASP2 isoform 3 (UniProt O75122) | -0.032 | -0.01 | 0.013 | 0.012 | -0.006 | 0.089 | 0.061 | 0.029 | 0.013 | 0.066 | -0.175 | -0.326 (active) | 0.054 | 0.034 | -0.087 | -0.024 | 0.051 | 0.038 | 0 | -0.227 (active) |
| CERT isoform 3 (UniProt Q9Y5P4) | 0.154 | -0.103 | -0.039 | -0.001 | -0.048 | 0.101 | 0.061 | 0.02 | -0.027 | -0.002 | 0.06 | 0.044 | 0.07 | 0.058 | -0.023 | -0.057 | -0.019 | -0.017 | -0.127 | 0.279 (active) |
| COPS8 (UniProt Q99627) | 0.031 | -0.04 | 0 | -0.09 | 0.126 | -0.003 | -0.031 | -0.056 | 0.049 | 0.009 | -0.018 | 0.043 | 0.032 | -0.047 | 0.008 | 0.013 | 0.033 | 0.041 | 0.011 | 0.113 |
| CHAMP1 (UniProt Q96JM3) | -0.003 | -0.018 | 0.005 | -0.012 | 0.011 | -0.01 | -0.011 | -0.003 | 0.032 | 0.027 | -0.035 | -0.357 (active) | 0.181 | 0.016 | -0.038 | -0.095 | 0.014 | 0.063 | 0.038 | -0.302 |
| CETN2 (UniProt P41208) | -0.015 | -0.016 | -0.146 | -0.071 | -0.188 | -0.008 | -0.335 (active) | -0.034 | -0.034 | -0.013 | 0.149 | 0.159 | -0.006 | -0.074 | 0.074 | 0.065 | -0.058 | -0.01 | -0.018 | 0.037 |
| CAMSAP1 isoform 3 (UniProt Q5T5Y3) | 0.03 | -0.009 | -0.02 | -0.101 | 0.168 | -0.274 | 0.042 | -0.19 | 0.151 | 0.077 | -0.044 | -0.576 (active) | 0.184 | 0.068 | 0.033 | -0.003 | -0.232 | -0.011 | 0.03 | -0.254 |
| COX6B1 (UniProt P14854) | -0.006 | -0.144 | 0.136 | 0.016 | -0.001 | 0.015 | -0.005 | -0.069 | -0.025 | 0.085 | 0.036 | 0.023 | -0.013 | 0.333 | 0.046 | -0.014 | -0.081 | 0.013 | -0.054 | 0.038 |
| CTBS (UniProt Q01459) | 0.206 | 0.014 | -0.026 | -0.065 | 0.043 | 0.093 | -0.017 | 0.017 | 0.039 | 0.03 | -0.494 (active) | -0.376 (active) | -0.074 | 0.033 | 0.007 | 0.069 | 0.013 | -0.058 | 0.045 | -0.44 (active) |
| COMMD2 (UniProt Q86X83) | -0.014 | -0.051 | 0.007 | 0.035 | 0.022 | 0.023 | 0.159 | 0.019 | 0.11 | 0.053 | -0.004 | -0.264 | 0.07 | -0.088 | -0.022 | -0.005 | -0.108 | 0.134 | 0 | -0.209 |
| CCNH (UniProt P51946) | -0.023 | 0.007 | -0.015 | -0.056 | -0.002 | 0.003 | 0.018 | -0.029 | -0.007 | 0.031 | -0.034 | -0.028 | 0.021 | -0.024 | -0.004 | 0.046 | -0.019 | -0.001 | -0.069 | 0.005 |
| CS (UniProt O75390) | -0.026 | -0.002 | 0.014 | 0.07 | -0.125 | 0.023 | 0.033 | 0 | -0.041 | 0.027 | 0.04 | 0.158 | 0.027 | 0.01 | 0.032 | -0.059 | 0.032 | 0.083 | -0.088 | -0.222 (active) |
| CLPTM1L (UniProt Q96KA5) | -0.014 | 0.01 | 0.03 | 0.022 | -0.032 | 0.045 | 0.016 | -0.015 | 0.009 | 0.021 | -0.067 | -0.185 | 0.005 | 0.013 | 0.009 | -0.051 | 0.023 | 0.054 | -0.023 | -0.188 |
| CDC37L1 (UniProt Q7L3B6) | 0.035 | 0.001 | -0.054 | -0.021 | -0.028 | -0.008 | 0.019 | 0.063 | 0.044 | 0.063 | -0.14 | -0.199 | 0.059 | 0.029 | 0.02 | 0.091 | -0.054 | 0.005 | 0.001 | -0.048 |
